Among the data in ChEMBL document CHEMBL3433997, “St. Jude Leishmania screening dataset” (2016) are inhibition values, retold here.

Structures are written as SMILES.

Holding throughout (format): functional
Assay [1] addresses Solute carrier family 2, facilitated glucose transporter member 1 (Homo sapiens) (UniProt P11166). As to the kind of experiment: ST_JUDE_LEISH: Cytotoxicity at 2uM final concentration against transgenic Leishmania Mexicana promastigotes LmGLUT1 that are glucose transport deficient and complemented with the human glucose transporter GLUT1. Activity is measured by DNA content using SYBR green in vitro.

Assay [2] addresses Hexose transporter 1 (Plasmodium falciparum) (UniProt O97467). As to the kind of experiment: ST_JUDE_LEISH: Cytotoxicity at 2uM final concentration against transgenic Leishmania Mexicana promastigotes LmPfHT that are glucose transport deficient and complemented with the Plasmodium falciparum hexose transporter. Activity is measured by DNA content using SYBR green in vitro.
The target in assay [3] is Glucose transporter (Leishmania mexicana) (UniProt O61059). Kind of assay: ST_JUDE_LEISH: Cytotoxicity at 2uM final concentration against transgenic Leishmania Mexicana promastigotes LmGT2 that are glucose transport deficient and complemented with the L. Mexicana glucose transporter 2. Activity is measured by DNA content using SYBR green in vitro.

Solute carrier family 2, facilitated glucose transporter member 1 (Homo sapiens), sequence (P11166 whole entry): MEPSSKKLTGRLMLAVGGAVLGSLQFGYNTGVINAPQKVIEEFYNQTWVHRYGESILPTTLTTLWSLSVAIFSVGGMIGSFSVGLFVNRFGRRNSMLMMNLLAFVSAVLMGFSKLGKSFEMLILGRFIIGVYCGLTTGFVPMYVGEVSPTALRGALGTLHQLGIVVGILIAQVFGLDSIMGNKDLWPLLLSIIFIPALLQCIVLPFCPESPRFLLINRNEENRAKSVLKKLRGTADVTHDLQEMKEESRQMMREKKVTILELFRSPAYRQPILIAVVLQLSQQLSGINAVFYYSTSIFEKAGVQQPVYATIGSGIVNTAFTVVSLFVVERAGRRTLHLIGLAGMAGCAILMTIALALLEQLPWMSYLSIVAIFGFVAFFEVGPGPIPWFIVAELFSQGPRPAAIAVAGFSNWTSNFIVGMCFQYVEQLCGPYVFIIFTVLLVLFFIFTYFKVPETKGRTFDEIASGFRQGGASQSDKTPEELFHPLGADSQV

The term inhibition denotes the change of the read-out against control, counted positive when it falls. `Clc1cccc(C=NNc2ccnc3cc(Cl)ccc23)c1`: the inhibition is -1.51% in assay [1], -2.17% in assay [2] and -3.26% in assay [3].
In the same order, the values of `NC(=O)c1ccc(NCC(=O)Nc2cccc(-c3cccc(-c4nc5cc(C(F)(F)F)ccc5[nH]4)c3)c2)cc1` are 3.23%, 3.6% and 1.91%.
As for `CCOc1cc(C(=O)Nc2ccc3nc(N4CCN(C)CC4)cc(C)c3c2)cc(OCC)c1OCC`, the inhibition in assay [1] amounted to 3.11%; in assay [2], 3.76%; in assay [3], 1.63%.
For `CCOc1cc(C2C(C(=O)OC(C)C)=C(C)NC3=C2C(=O)CC(c2ccc(Cl)cc2)C3)ccc1OC(C)=O` (stereo unspecified) the same measures were 6.58%, 6.64% and 6.55%.
In the same order, the values of `Cc1cccc2nc(-c3ccc(-c4cccc(CNCC5CCCO5)c4)cc3)[nH]c12` (stereo unspecified) are 12.7%, 10.1% and 8.96%.
For `NC1=NC(CCc2ccccc2)N(c2ccccc2)C(N)=N1` (stereo unspecified) the same measures were 10.1%, 9.38% and 9.31%.
For the compound `COc1ccccc1-c1[nH]c2ccccc2c1CN1CCC(c2c(C)cccc2C)CC1`, the inhibition was found to be 16.3% in assay [1], 16.1% in assay [2] and 11% in assay [3].
For the compound `COc1ccc2nc(C)cc(N/N=C/c3ccccc3[N+](=O)[O-])c2c1`, the inhibition in assay [1] is 2.3%; in assay [2] it was 2.99%; in assay [3] it was -0.41%.
For `CN(C)c1ccc(CN2CCC(NC(=O)c3ccc(-c4ccccc4F)s3)CC2)cc1` the same measures were -0.33%, -1.02% and -6.69%.
For `CC(C)c1ccc(NC(=O)c2ccc(C(=O)NC3CCN(Cc4ccccc4)CC3)cc2)cc1` the same measures were 1.09%, 2.91% and -1.3%.
In the same order, the values of `O=C(CSc1nn(-c2ccccc2)c(=S)s1)c1c[nH]c2ccccc12` are 2.16%, 2.64% and 2.3%.
Turning to `CC(=O)N1N=C(c2ccccc2)Sc2c1nc(-c1ccc(Cl)cc1)n2C(C)=O`, the figures for the inhibition in assay [1], in assay [2] and in assay [3] were 1.37%, 1.41% and 3.09%, respectively.
For `Clc1cccc(C23N/C(=N\c4nc5ccccc5[nH]4)NC2(c2ccccc2)N/C(=N\c2nc4ccccc4[nH]2)N3)c1` (stereo unspecified) the same measures were 5.03%, 4.69% and 4.94%.
Take `CC(ON1C(N)=NC(N)=NC1(C)C)c1ccccc1` (stereo unspecified): the inhibition was 5.91% in assay [1], 4.22% in assay [2] and 6.95% in assay [3].
In the case of `CCc1cn(CC(=O)N(CCOc2ccc(-c3ccc(C(F)(F)F)cc3)cc2)CCN(CC)CC)c(SCc2ccc(F)cc2)nc1=O`, the figures for the inhibition in assay [1], in assay [2] and in assay [3] were 0.38%, 0.65% and -0.06%, respectively.
Consider `Cc1cccc2nc(-c3ccc(-c4ccc(CN5CCN(C6CCN(C)CC6)CC5)cc4)cc3)[nH]c12`, for which the inhibition in assay [1] is 1.22%; in assay [2] it was 1.31%; in assay [3], -0.53%.
In the same order, the values of `CCC(C)Oc1ccc(CCCON2C(N)=NC(N)=NC2(C)C)cc1` (stereo unspecified) are 12.6%, 20.2% and 13.8%.
Consider `CN(C)Cc1cccc(-c2ccc(NC(=O)c3ccc4c(=O)n(CC5CCCO5)cnc4c3)cc2)c1` (stereo unspecified), for which the inhibition amounted to 38.5% in assay [1], 22.4% in assay [2] and 14.5% in assay [3].
Consider `Cc1cc(NCC(c2ccccc2)c2ccccc2)nc(NCc2ccc(C(F)(F)F)cc2)n1`, for which the inhibition in assay [1] was determined as 5.66%; in assay [2], 6.13%; in assay [3] it was 3.66%.
In the same order, the values of `O=C(Cc1ccccc1)NC(CCN1CCC(O)(c2cccc(C(F)(F)F)c2)CC1)c1ccc(Cl)c(Cl)c1` (stereo unspecified) are 4.97%, 1.61% and 0.53%.
Turning to `Cc1nc2nc(N)nc(N)c2c(C)c1Cc1cccc(C(N)=O)c1`, the values for the inhibition in assay [1], in assay [2] and in assay [3] were 1.17%, 1.95% and -1.43%, respectively.
In the same order, the values of `CCCCCCN1CCC(NCc2cccc(-n3ccnc3)c2)CC1` are 8.02%, 7.03% and 9.81%.
Turning to `CCOc1ncccc1CN1CCC(N2CCc3cc(NC(=O)c4cc(C)on4)ccc32)C1` (stereo unspecified), the inhibition in assay [1] was -0.44%; in assay [2], 0.36%; in assay [3] it was -0.18%.
In the same order, the values of `CCc1cc(CNC2CCN(CCc3c(F)cnc4ccc(OC)nc34)CC2)cc2c1OCCO2` are 23.9%, 34.5% and 19.9%.
For `Cc1cc2c(cc1C(F)(F)F)N(C(=O)Nc1ccc(C(=O)NCCN3CCCC3)cc1)CC2` the same measures were 1.29%, 1.86% and -0.08%.
For `Cc1cc(NC(=O)NCCN2CCC(NC(=O)c3cccc(Br)c3)C2)c2ccccc2n1` (stereo unspecified) the same measures were 0.36%, 0.24% and 2.62%.
As to `COc1cccc(Cc2c(C)nc3nc(N)nc(N)c3c2C)c1`, the inhibition in assay [1] was -0.08%; in assay [2], 1.04%; in assay [3] it was -0.24%.
Turning to `COC(=O)C(C)NCC(=O)c1ccccc1` (stereo unspecified), the inhibition in assay [1] came out at 6.16%; in assay [2] it was 6.12%; in assay [3] it was 6.79%.
In the same order, the values of `Cc1ccc(Nc2nc3cc(N(C)c4ccnc(Nc5cccc(CCS(C)(=O)=O)c5)n4)ccc3n2C)cc1` are 3.07%, 7.25% and 3.82%.
In the same order, the values of `O=C(Nc1ccsc1C(=O)NC1CCCCC1)c1ccc(F)cc1` are 0.07%, -1.32% and -0.45%.
For `Cc1ccccc1C(=O)Nc1cccc(-c2nc3ncccn3c2C)c1` the same measures were 3.33%, 3.11% and 1.25%.
Consider `CC(=O)N(C)c1cccc(C(=O)Nc2ccc(-c3cccc(-c4nc5cc(C(F)(F)F)ccc5[nH]4)c3)cc2)c1`, for which the inhibition in assay [1] is 11.5%; in assay [2] it was 10.1%; in assay [3], 9.62%.
In the same order, the values of `CCCN(CCCCCCN(CCC)CCc1ccc(O)c(O)c1)CCc1ccc(O)cc1` are 9.55%, 12% and 10.8%.
For `CC(C)(CNCc1ccc(C(F)(F)F)cc1)c1nc(-c2ccnc(N)n2)c(-c2ccc(Cl)c(O)c2)[nH]1` the same measures were 1.5%, 0.51% and 2.94%.
For `Cc1cc(Nc2nc(NCc3cccnc3)nc3ccccc23)n[nH]1` the same measures were 8.58%, 10.4% and 10%.
As for `CN1CCN(Cc2cc3cc(NC(=O)/C=C/c4cccc(Cl)c4)ccc3s2)CC1`, the inhibition in assay [1] was 0.65%; in assay [2] it was 0.04%; in assay [3], -0.14%.
For `COc1ccc(-c2cc3nc4c(c(NCCCn5ccnc5)n3n2)CCCC4)cc1` the same measures were 1.31%, 1.92% and 2.25%.
